Hit rate of the full screen: of about 53,000 sequences, about 3,700 (7%) were called active.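 The calls were made as follows: active = gene knockdowns whose robust z-score for IL-1 alpha signal is at least 2 or at most -2, so actives lie on both sides; inactive = the rest.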 Only a selection was taken, and actives are over-represented in it overall.

This note sets out measurements from PubChem BioAssay AID1508600 (Functional Genomics Laboratory (NCATS/FGL), 2020).

The assay can be described thus: Components of the Cytosolic LPS Sensing Pathway: Gene Identification via Genome-wide siRNA Screen. The following applies: RAW264.7 macrophages, IL-1a HTRF, actives lie on both sides, screened at 100 nM (by protocol), cells primed 5 h with Pam3CSK4 first. An excerpt: Non-canonical inflammasome activation by cytosolic LPS is a critical component of the host response to Gram-negative bacterial infection, however we lack a comprehensive understanding of the cellular processes that control this pathway. Here we describe a genome-wide siRNA screen to identify genes regulating the mouse macrophage IL-1 alpha response to cytosolic LPS.
RAW264.7 cells were maintained in complete DMEM media, comprising DMEM with 4.5 g/L glucose, 10% FBS (Gemini Bio-Products, West Sacramento, CA), 2 mM Glutamine (Lonza) and 20 mM HEPES (Lonza), hereafter complete DMEM.
The RNAi screen was conducted in 384-well format using the Ambion Silencer Mouse Genome siRNA Library (#4391425), which consists of three unique, nonoverlapping, nonpooled siRNAs for each of 17,000 gene targets. siRNA reagents ([…]) were stamped into 384-well white flat-bottom microplates (Corning, 3570) using a Velocity11 VPrep liquid handling system (Agilent) integrated into a BioCel robotic platform (Agilent) in columns 1-22, leaving columns 23-24 empty for negative (Ambion, Negative control #1) and positive (mouse Casp4) controls, respectively. The median value of each plate's negative control column was used to normalize sample wells, and the positive control was used to assess transfection efficiency and assay performance.
Lipofectamine RNAiMAX Transfection Reagent ([…]; Invitrogen) was added in […] serum-free, antibiotic-free media to plate wells using a Thermo Scientific Matrix WellMate and Microplate Stacker. Plates were incubated for 45 min at room temperature to allow for the sufficient formation of siRNA-lipid complexes. Cells were seeded at a density of 1x10^4 cells per well in 20 microL media containing 20% (vol/vol) FBS without antibiotics. The final concentration of siRNA in each well was 100 nM. Cells were cultured for 48h at 37 degrees C in 5% CO2 before addition of […] of TLR ligand Pam3CSK4 for 5 hours. The medium was then removed, replaced with […] growth media and cell were transfected with […] of LipidA and TransIT-TKO (Mirus) for 24 hour. At the end of the LipidA treatment, […] of supernatant was transferred to a 384 Greiner Bio-one non-binding low volume plate and […] of IL-1a HTRF reagent (Cisbio, 62MIL1APEH) was added and incubated at room temperature overnight. The plates were read on an EnVision plate reader (PerkinElmer). Cell viability was measured by adding 20ul Cell Titer Glo to the original plate and running a luminescence read on the EnVision. The quantified IL-1a signal for each siRNA gene-targeted well was divided by the median of the negative control wells and multiplied by 100 to achieve a negative control normalized value for each well/siRNA. This normalized value was then used to generate a robust z-score by first taking the log of each value and then by subtracting the median and dividing by the […].
For CCUCUCAUGUAUCCUGUGATT against Olfr292, the z-score was -0.205 (inactive).
For CCCGGUUGUCUGGAUAUGATT against Map3k3, the z-score was -2.39 (active).
With GGUAGACAGAGAAGAUAAATT against Slc35f5, the z-score was -2.01 (active).
Then CCCUAAUUCAUUAGCUAUATT against Dhdds, with 0.111 (inactive).
Consider GGAAAAGGUUAAGAAAGCATT against Krr1, for which the z-score is -2.53 (active).
Under GGGUUAGCAACUUCAAAUATT against Zmynd19 stands 0.996 (inactive); under CCACCAUUUACUGAGUUUATT against Scn2b, -0.324 (inactive); under GCGGGACUUUAUCUCAUCCTT against Mfsd4b1, -0.815 (inactive).
Under CCUUGCCAUAAGUGAUUUATT against Npffr2 stands 0.876 (inactive); under GGAGCCCUUGCUCUUUAACTT against Izumo1r, -2.23 (active); under GCACAACUCAGAAGUAAUUTT against Ghr, 0.271 (inactive).
Then GACUUCAGACAAAUAGUGCTT against Lce1i, with -1.24 (inactive); and GGCUACAAGUUGGUAAUCUTT against Pnkp, with 3.36 (active).
GGAAAGAAAAAUCAGAGAATT against Adprhl1: the z-score is -0.866 (inactive).
For CGACUUGAUUUCAAAACAUTT against Fbxl13, the z-score was -0.981 (inactive).
Consider GCAUUUCGAAGUGCCCUUGTT against Gpr146, for which the z-score was 1.22 (inactive).
Consider GGAGCAAUUCUACCGCUACTT against Fbxw5, for which the z-score was -2.14 (active).
On to GCGAGUUGUUUCCAUAGUUTT against Gpr22, for which the z-score is -0.388 (inactive).
For GGUCCCAGCAUGUUUACGUTT against Slc2a12, the z-score was 3.04 (active).
Then GGAGAGUAAAUACCGACAGTT against Homer2, with -0.133 (inactive).
As for GGACACAUGGUGUUGACCATT against Parp12, the z-score is 0.0379 (inactive).
For the sequence GGUAGACAAGAUCAUCGGATT against Dsc3, the z-score is 0.711 (inactive).
For the sequence GCUUUCGCCAAUAAAAAAGTT against Slc13a2, the z-score is 0.265 (inactive).
With GCACGAGGAUUCAGAUAUCTT against Gusb, the z-score was -0.449 (inactive).
In the case of GGAUCAAGGAGGAUUUCAATT against Tprg, the z-score was 2.38 (active).
With GGUCAAAGAACAAAAAGAATT against Muc13, the z-score is -0.176 (inactive).
Under AGGUCAAUAAAGAGUGUGATT against Fam25c stands -1.66 (inactive); under GGACAAAAGACUUGAAUUUTT against Alox15, 1.86 (inactive); under GCAAGAUGAGAAGGAUUUUTT against Zfp691, 0.591 (inactive).
In the case of GGAGAAAAUCAAACCAGAUTT against Ddx19b, the z-score was 0.823 (inactive).
Regarding “GGACGACAUGAUUUUCGAGTT against Atp1b1”, the z-score was -0.399 (inactive).
Take CCAGCAAUAGUUCAGCAGATT against Ccdc82: the z-score is -2.72 (active).
Consider GAUUCUCCAUUGCCCAAUGTT against Lce1i, for which the z-score is 0.0132 (inactive).
Under GGGCAACCCACAAUAAAAATT against B9d1 stands -1.66 (inactive); under CCUAUCUUCCUGAAUACAUTT against Aqp7, 2.71 (active); under CCAUAAGCGAAAUGCCUUCTT against Areg, 0.201 (inactive).
Consider CCAUUGGAGGAUAAGUUUUTT against Mtm1, for which the z-score was -0.0988 (inactive).
For the sequence GGUUAUUGAUGUGACGAUGTT against Rem2, the z-score was 1.36 (inactive).
In the case of GGUAUGAUGAUUGUUAGAUTT against Phf20, the z-score is 0.141 (inactive).
Then GCUUGAUAUAGUAUCCUUUTT against Prpf38b, with -2.05 (active); and GGGAAGCCUUUCUUGUCAGTT against Vmn1r40, with -0.847 (inactive).
In the case of GGUCUCCUCCAAGAUGAUGTT against Mettl3, the z-score is -1.01 (inactive).
Turning to GGAUACGAUCCAGUGUGCCTT against Lyzl4, the z-score is 1.04 (inactive).
Consider GGCUGAAGAGAUUGUCAAUTT against Aars, for which the z-score is -0.392 (inactive).
Turning to GGAUGAAGACCCAUAUGUGTT against Ap1b1, the z-score was -0.287 (inactive).
Regarding CCACUUAGGUUAGAAAGAATT against R3hdm1, the z-score was -0.77 (inactive).
Take GCUAUUGCUCGCAUCAAUGTT against Prps1l1: the z-score is 0.989 (inactive).
Turning to GCCGUUUUAUGUGGCAGAATT against Slc35d3, the z-score was 0.141 (inactive).
As to GGCCAGUUCUAUGUCAUGATT against Usf2, the z-score was -2.05 (active).
On to CCCUGACCUUGUGGUAGAATT against Aspdh, for which the z-score is -0.165 (inactive).
On to GGUUGGCUUGGAAAUGGGATT against Nanos2, for which the z-score was 1.7 (inactive).
For GGCGAUCAGGCAUCAUCCUTT against Aox1, the z-score is -0.153 (inactive).
Regarding GGAUACCUAGUUCUUAGUUTT against Mageb18, the z-score was 0.151 (inactive).
Under CCUGACGAUCAAAUCACUGTT against Mvb12a stands 0.0387 (inactive); under GCCAGUGAGUUUAUCAGCCTT against B4galnt3, 0.706 (inactive).
For the sequence GGGCAAACCGGAAAAACAGTT against Ccdc71, the z-score is -2.06 (active).
Then GGAAAAUGGUUGGUACUUUTT against Vwc2, with 0.219 (inactive); and CGCAUAUAUGUGUGUCGCCTT against Tmem125, with 0.256 (inactive); and GGUUCUGGUGGUGAAUGUGTT against Kcnd1, with -1.51 (inactive).
Under GGCUGCUCAAAAAGAACAUTT against Kif21b stands 0.645 (inactive); under CCAUUCUUAGUUCACUAUATT against Rgcc, -2.55 (active).
Take GGACUCAGAAGUGAACAUATT against Spata7: the z-score is -0.916 (inactive).
For the sequence GGCAUUUGACUUUAUUGCATT against Nit1, the z-score was 3.54 (active).
For the sequence GGUUACGAAGAUUAAUGUGTT against Crk, the z-score is 1.27 (inactive).
Then CCACACCAGAGGUCUUUGATT against Pde4dip, with -1.74 (inactive); and CCAACAAAAGCCUAUUCGGTT against Hsh2d, with -0.169 (inactive).
Consider CGGCUAAAUGCAAGUAAAGTT against Rgma, for which the z-score was -1.07 (inactive).
Regarding GCUCCAACUACAUUGACUATT against Olfr1410, the z-score was -0.396 (inactive).
In the case of GGACUUCUACCCAGCGAUATT against P3h4, the z-score is -0.536 (inactive).
Take “GCAAUCAUUGAAUCCACUCTT against Spag9”: the z-score was 2.16 (active).
Regarding GGUCACGAUGUAGCACGCUTT against Mtg1, the z-score is 0.996 (inactive).
Turning to GGCAGAUCUUCUUUGGAAATT against Ugt2b38, the z-score was 0.757 (inactive).
Regarding GCGAAAUCUUUGUCACUAATT against Sertad4, the z-score was -0.201 (inactive).
Then GCUGAAGUUCGUACCCUACTT against Osbp2, with -2.42 (active).
Consider GGACCUAUAGUUCAACAAGTT against Pcf11, for which the z-score was 1.08 (inactive).
For GCCAAUUGAGUCGUCUAUCTT against Rps6ka1, the z-score is 2.41 (active).
In the case of GGAUCUGUAUUGUAAACAATT against Pcmtd2, the z-score was 0.463 (inactive).
As to GCACCUGGGCCUUUGAAUATT against Hes2, the z-score was -0.754 (inactive).
Consider CCUGAAUUAUGUGUAACUUTT against Ywhab, for which the z-score was -0.819 (inactive).
Consider GGUCUUCAGACCAGAAACATT against Hsd3b2, for which the z-score is -3.19 (active).
On to GGAGAUAUCCAUCAAUAGUTT against Nbr1, for which the z-score is 0.874 (inactive).
Consider CCUGAAUUCAGUCUGUUUUTT against Depdc1b, for which the z-score is -0.931 (inactive).
For GGAGAAAGGAUUGUGUUUGTT against Clec10a, the z-score is 2.2 (active).
CCAAGUUUAACAUCCAGGGTT against Pfkm: the z-score was -0.126 (inactive).
On to GGACCCUCUAGAUGACCAATT against Trem2, for which the z-score was -1.09 (inactive).
For the sequence GCCUAUUCACCAAAUCACATT against Frrs1, the z-score was 0.408 (inactive).
As to GGAAGCAAGGAAAAUCAUGTT against Lpo, the z-score is -0.289 (inactive).
Then GGUCACCAAGCAACACAAUTT against Fen1, with 2.56 (active); and GGAAGACUUUGGCUUUGAATT against Tfpt, with -0.165 (inactive).
For GGACGAGGAGUACGAGCAATT against Nfkbia, the z-score is 2.6 (active).
For the sequence GGCCUUGAAGGAGAUGCUATT against Rell2, the z-score is 0.887 (inactive).
For the sequence GGGAGGAAAUUAAAUUUCATT against Hif1an, the z-score was -0.223 (inactive).
Regarding GGACGGUGACAAGAACAACTT against Tnnc1, the z-score is 1.72 (inactive).
GGAAGGUACCAGGUGAUUGTT against Nmnat3: the z-score was -1.89 (inactive).
CGAAGGCUUUUGAAUUCAATT against Pcdh17: the z-score is 0.41 (inactive).
With GGUACCAUCACGUUGUGUATT against M6pr, the z-score is -0.76 (inactive).
Then GCCAUUAAUCUCACAUGUATT against Crebrf, with 1.39 (inactive).
Regarding CCGACACGUUCUCAAUGUCTT against Gss, the z-score is -0.496 (inactive).
For GCAUUUAGAAGAAUCCGCCTT against Hao2, the z-score was 2.01 (active).
Take “GGUGACACAGGAGAAGAAGTT against Colec10”: the z-score is -0.00926 (inactive).
With GGAUAUUGAUUGCUUUGUUTT against Uox, the z-score is 1.41 (inactive).
For CCAUACAUAUAGACAAUCCTT against AY358078, the z-score was 0.796 (inactive).
With GGCUACUUCUGUACUAGGATT against Gclc, the z-score was -1.05 (inactive).
Then CCUCAAUGAAGACCCAUUATT against Kif1b, with -1.35 (inactive).
On to GGCAGUUUGAGAUUGUGUCTT against Thbs2, for which the z-score was -0.00379 (inactive).
Then GCACAUCACAAGAAUUACUTT against Lhfpl1, with -0.0486 (inactive).
Take GGAGAUAACACCGUUACUUTT against Olfr769: the z-score was 0.766 (inactive).
Take GCAGCUGUCAUGUAUACAGTT against Olfr59: the z-score was -0.867 (inactive).
